According to PubChem BioAssay AID1259416 (Broad Institute, 2018):
Several values for one entry are separate records, joined by “and”; a condition that tells them apart may be missing. Equal values may be shown once. Screen size: about 69,000 compounds; about 2,600 (3.8%) were called active. Shown is part of a subset that was picked to be rich in actives. Values without a mark were called inactive. Cut-off read from the data, not from the text of the source: active = activity change below about -70% (passing the limit was not always enough); inconclusive = no clear call, values can overlap the other calls.

Assay: inhibitors of Toxoplasma growth in IFN-γ-primed hosts – cell-based, primary screen (AID 1259416);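 note: host cells are HeLa cells infected with Toxoplasma gondii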
Conditions: Toxoplasma gondii growth in IFN-gamma-treated host cells; stronger effect = lower value; concentration not given here

Going from `COCC1CN(c2ccc(C)nn2)Cc2cnn(C)c21` (stereo unspecified) to `COCCC(=O)N1CCN(CC2CC2)c2nc(C)ccc2C1`, the activity change, negative = inhibition falls from -0.315% to -15.5%.

First: Cc1ccc(S(=O)(=O)Nc2cncc(C(=O)NCC(C)C)c2)cc1
Second: CC(C)NS(=O)(=O)c1ccc(OCC(=O)N2CCCCCC2)cc1
The activity change, negative = inhibition of the first is lower: -16.9% for the first, 1.18% for the second.

First: Cc1nn(C)c2c1C(c1cc(F)ccc1-n1cccn1)CC(=O)N2 (stereo unspecified)
Second: O=C(c1cccc(Cl)c1)N1CCC2(CC1)Nc1cc(F)ccc1-n1cccc12
The activity change, negative = inhibition of the first is lower: -37.8% for the first, 50.9% for the second.

Going from `CC1(C)[C@@H](O[C@H]2O[C@H](C(=O)O)[C@@H](O)[C@H](O)[C@@H]2O[C@@H]2O[C@H](C(=O)O)[C@@H](O)[C@H](O)[C@H]2O)CC[C@@]2(C)[C@H]3C(=O)C=C4[C@@H]5C[C@@](C)(C(=O)O)CC[C@]5(C)CC[C@@]4(C)[C@]3(C)CC[C@@H]12` to `COCC#Cc1ccc([C@@H]2[C@@H](CO)N3CCCCN(C(=O)NC4CCCC4)C[C@H]23)cc1`, the activity change, negative = inhibition falls from 15.6% to -18.5%.

First: COc1ccccc1-c1nc(Cc2noc(-c3cccnc3)n2)c(C)o1
Second: CCN1CCN(c2nc(-c3ccc(OC)cc3)nc3ccccc23)CC1
The activity change, negative = inhibition of the first is lower: -62.2% for the first, -47.8% for the second.

Compared with `O=C1N[C@H](c2ccccc2)COCc2cn(nn2)CC[C@H]1Cc1cccc(Cl)c1`, `Cc1cccnc1CN(C)C(=O)c1cc(CN2CCC(Cc3ccccc3)CC2)on1` is higher in activity change, negative = inhibition: -2.88% for the first, 9.1% for the second.

Going from `CCN(CC)C(=O)[C@@H]1C[C@H](N)CN1C(=O)Cc1ccc(F)c(C)c1` to `Cc1cc(-c2cc(C3CCN(C(=O)C4CC(=O)C4)C3)ccn2)ccc1F` (stereo unspecified), the activity change, negative = inhibition rises from 3.3% to 14.5%.

Compared with `c1ccc2c(-c3noc4c3CN(CC3CCCO3)CC4)cccc2c1` (stereo unspecified), `O=C(CCc1ccco1)N1CCc2onc(-c3ccc(C(F)(F)F)cc3)c2C1` is higher in activity change, negative = inhibition: -4.04% for the first, 9.55% for the second.

Compared with `O=C(CC1COCCN1)NCCC(c1ccccc1)c1ccccc1` (stereo unspecified), `CCOC(=O)c1nc(N2CCC(c3ccccc3)C2)c2ccccc2n1` (stereo unspecified) is higher in activity change, negative = inhibition: -9.21% for the first, 11.8% for the second.

First: CNc1nc(N2CCN(Cc3nccn3C(C)C)CC2)nc2c1CCC2
Second: CC(C)N1CCN(C(=O)c2csc(-c3ccc(N4CCCC4)nc3)n2)CC1
The activity change, negative = inhibition of the first is higher: 8.7% for the first, -27.3% for the second.

Going from `Cc1nc(CN2CCCn3nnc(COC(C)C)c3C2)cs1` to `Cn1nnc(-c2ccc(C(=O)NC(CN3CCCCC3)c3ccccc3)cc2)n1` (stereo unspecified), the activity change, negative = inhibition falls from 9.42% to -0.396%.

Compared with `O=C(Cn1ncc2c(N3CCN(c4ccccn4)CC3)ncnc21)NCc1ccc(F)c(Cl)c1`, `O=C(Cn1ncc2c(N3CCN(c4ccccc4)CC3)ncnc21)Nc1ccc(Cl)cc1` is higher in activity change, negative = inhibition: -16.9% for the first, -12.8% for the second.

First: CCC(=O)N1Cc2cc(C(=O)NCc3cccc(F)c3)nc(-c3cccc(C4=CCCC4)c3)c2[C@H]1CCO
Second: CCOc1ccccc1NC(=O)C(=O)NCCc1csc(-c2cccc(F)c2)n1
The activity change, negative = inhibition of the first is lower: -51.7% for the first, -13.3% for the second.

First: Cc1cccc(OC2CCN(C(=O)c3ccc(OCc4nonc4C)cc3)CC2)c1
Second: O=C(CC1CCN(Cc2ccccn2)CC1)Nc1ccc(OC2CCCC2)cc1
The activity change, negative = inhibition of the first is higher: -46.1% for the first, -69.9% for the second.

Compared with `Cc1cccc2[nH]nc(-c3cc(NCCN(C)C)nc4[nH]ccc34)c12`, `Nc1cccc(CCc2nc3ccccc3[nH]2)c1` is higher in activity change, negative = inhibition: -0.259% for the first, 22% for the second.

Compared with `Cc1nc(C)n(CCC(=O)N2CCN(S(=O)(=O)c3ccccc3)CC2)n1`, `CCCN1CCN(C(=O)c2nc(-c3cccc(F)c3)n3c2CCCCC3)CC1` is lower in activity change, negative = inhibition: 55.6% for the first, 3.76% for the second.

First: CC1=NOC(C)(CNC(=O)c2csc(-c3cccs3)n2)C1 (stereo unspecified)
Second: CCC(C(=O)OC)N1CCOc2c(O)cc(-c3ccc(C)s3)cc2C1 (stereo unspecified)
The activity change, negative = inhibition of the first is higher: -3.52% for the first, -5% for the second.

Going from `Cc1nc2ccccn2c1C(=O)N1CCCC(Cn2cc(C3CC3)nn2)C1` (stereo unspecified) to `O=C1CCCN1CC1CN(c2ncc(F)cn2)Cc2nccn2C1` (stereo unspecified), the activity change, negative = inhibition falls from 26.9% to 4.1%.

Compared with `CN(C)C(=O)CN1CC2CN(Cc3ccncc3)CCC2(c2ccccc2)C1` (stereo unspecified), `Cn1cc(CN2CCc3ncnc(-c4ccccc4)c3CC2)cn1` is lower in activity change, negative = inhibition: -2.67% for the first, -8.43% for the second.

First: COc1cc(COC2CN(C(=O)c3csc(SC)n3)CC(=O)N(C(C)C)C2)cc(OC)c1 (stereo unspecified)
Second: CCOCC1CN(Cc2ccc3c(c2)OCO3)Cc2cncn2C1 (stereo unspecified)
The activity change, negative = inhibition of the first is lower: -6.26% for the first, -0.275% for the second.

First: OCCn1c(-c2ccc(-c3ccn[nH]3)cc2)nc2ccccc21
Second: Cc1nc2nc(Cc3ccc(Cl)cc3)[nH]n2c(=O)c1Cc1ccccc1
The activity change, negative = inhibition of the first is higher: 92.2% for the first, 4.81% for the second.

Compared with `C=CCOCC12CCCOC1CCN(S(=O)(=O)c1cccnc1)C2` (stereo unspecified), `CN(C)c1ncnc2c1CCN(C(=O)c1ccnnc1)CC2` is lower in activity change, negative = inhibition: 40.1% for the first, -0.9% for the second.

`N#Cc1cccc(-c2ccc3c(c2)[C@H]2[C@H](CCN2S(=O)(=O)c2ccc(F)cc2)[C@@H](CO)N3)c1` gave an activity change, negative = inhibition of -42.4%.

With `Clc1ccc(-c2noc3c2CN(CCn2cc(Cl)cn2)CC3)cc1` the activity change, negative = inhibition was -72.1% (active).
With `Clc1ccc(Cn2ncc3c(NCc4cccnc4)ncnc32)cc1` the activity change, negative = inhibition was -81.5% (active).
For `CNc1cc(-c2cc(C(C)C)nc(C(F)(F)F)n2)c2cc[nH]c2n1`, the activity change, negative = inhibition was -83.6% (active).
With `O=C(Sc1cccs1)c1csc(C2COc3ccccc3O2)n1` (stereo unspecified) the activity change, negative = inhibition was -96.7% (active).
For `O=C1NCC(CN2CCOc3c(O)cc(-c4csc5ccccc45)cc3C2)O1` (stereo unspecified), the activity change, negative = inhibition was -76.2% (active).
With `COc1ccc(-c2nc3ccccc3n2-c2cc(C(C)(C)C)c(O)c(C(C)(C)C)c2)cc1` the activity change, negative = inhibition was -86.1% (active).
With `CCOc1ccccc1CNC(=O)c1nc(-c2cccc(F)c2)n2c1CCCCC2` the activity change, negative = inhibition was -84.4% (active).
With `Cc1cccc(Cc2c(C)[nH]n(-c3nc4ccccc4[nH]3)c2=O)c1` the activity change, negative = inhibition was -124% (active).
For `Cc1ccc(-c2nn(C(C)(C)C)c3ncnc(N)c23)cc1`, the activity change, negative = inhibition was -84% (active) and -73.5% (active).
With `Oc1c(Cl)cc(Cl)c(Cl)c1Cc1c(O)c(Cl)cc(Cl)c1Cl` the activity change, negative = inhibition was -85.3% (active) and -87.1% (active) and -96% (active).
With `O=C1CCCN1CC1CN(Cc2ccccn2)Cc2nccn2C1` (stereo unspecified) the activity change, negative = inhibition was -70.8% (active).
